# High-throughput results (PubChem BioAssay)
# Lassa entry – blocks Lassa virus binding or cell entry; Lassa virus pseudotyped entry inhibition, cell-based qHTS; Potency, µM (series often up to 49.2 µM), without a hit: at the highest dose activity change, negative = inhibition, usual class: inhibitors; actives 4.1% (n = 18,000); AID 720533
# Marburg entry – Marburg virus entry inhibition; AID 720532; Marburg virus pseudotype entry/binding inhibition, cell-based; actives 6.5% (n = 18,000); Potency, µM (doses to about 49.2 µM), for the others: at the highest dose activity change, negative = inhibition, hits mostly inhibitors
# * = called active by the depositor; ? = inconclusive; . = no result given; ! = repeats disagree; [ ] = another dose, or the depositor's remark. A selection: hits, their analogues and other compounds. The true share with any hit is near 8.6%. Calls follow the shape of the full dose curve; tested in HEK293 cells. % is scaled to controls: 0 for no effect and ±100 for the full control effect; potency is read from the fitted curve at half-maximal effect.
SMILES,Lassa entry,Marburg entry
CN1CCC(Nc2ncc3ncnc(Nc4ccc(F)c(Cl)c4)c3n2)CC1,-10.1%,10µM*
C=CCNc1cccc2c1S(=O)(=O)N[C@H](CC(C)C)CO2,.,-18.7%
CCCCCCCCCCOCC(O)CN (centres undefined),31.6µM*,?
CCCCCCCCCCC1=C(C)C(=O)C(OC)=C(OC)C1=O,-9.3%,-4.8%
CCn1c(-c2nonc2N)nc2ccncc21,45.1%,-33.3%
NCCNCCNCCNCCN,6.8%,-11.0%
C[C@@H]1CC=C[C@@H]2[C@H]1C(=O)N(Cc1ccccc1)[C@H]2c1cccc(Br)c1,37.3%,3.4%
CO[C@H]1C[C@H](O[C@@H]2/C(C)=C/C[C@@H]3C[C@@H](C[C@]4(CC[C@H](C)[C@@H](C5CCCCC5)O4)O3)OC(=O)[C@@H]3C=C(C)/C(=N/O)[C@H]4OC/C(=C\C=C\[C@@H]2C)[C@]43O)O[C@@H](C)[C@@H]1O,-13.5%,6.6%
c1cnc2c(-c3nccc4c3[nH]c3ccccc34)cccc2c1,-7.6%,-12.4%
Clc1ccc2c(c1)C(N1CCNCC1)=Nc1ccccc1O2,?,11.2µM*!
COc1cc(SC)ccc1C(=O)N1CCC(Cc2ccccc2)CC1,11.2µM*,-17.4%
CC(C)CNc1ccc2c(c1)OC[C@H](CC(C)C)NS2(=O)=O,-2.3%,9.3%
CCN1C(=O)NC(c2cccc(F)c2)C(C(C)=O)=C1C (centres undefined),-12.0%[8.59 µM],?
CCCCC(=O)OCC(=O)[C@]1(O)Cc2c(O)c3c(c(O)c2[C@@H](O[C@H]2C[C@H](NC(=O)C(F)(F)F)[C@H](O)[C@H](C)O2)C1)C(=O)c1c(OC)cccc1C3=O,2.82µM*,?
COc1ccc(COC(=O)NN=C2C[C@@H](O)[C@@H](O)[C@@H]3[C@H]4C(=O)N(C5CCCCC5)C(=O)[C@@H]4CC[C@@H]23)cc1,.,-28.7%[8.59 µM]
CS(=O)(=O)OCCCNCCCOS(C)(=O)=O,-1.9%,32.6%
Oc1cc[c]([Hg][Cl])cc1,4.47µM*,3.55µM*
COc1cc(C[C@@H]2NCCc3cc(O)c(O)cc32)cc(OC)c1OC,4.3%,11.0%
O=S1(=O)C[C@@H](N2CCN(c3ccccc3)CC2)[C@H](COCc2ccccc2)N1,-12.9%,25.9%
CN(C)C(=O)c1ccc(-c2nc(N(C)C)c3ccccc3n2)cc1,49.4%,49.0%
CCC(=O)Nc1ccc(O)cc1,-12.3%,-5.7%
Cc1cc(C)c(NC(=O)CN(CC(=O)O)CC(=O)O)c(C)c1Br,-19.9%,-4.9%
CN1CCN(c2ccc(Nc3c4ccccc4nc4ccccc34)cc2)CC1,?,2µM*
O=[N+]([O-])O[C@H]1CO[C@H]2[C@H]1OC[C@@H]2O[N+](=O)[O-],17.2%[17.8 µM],-1.1%[17.8 µM]
C=C1C[C@H](OC(=O)C(C)(O)CCl)C2C(=C)C(=O)O[C@@H]2C2C1C[C@H](O)[C@]2(O)CCl (some centres undefined),?,20µM*
SMILES,Lassa entry,Marburg entry
CCCCN1Cc2ccccc2Oc2cc(Br)ccc2S1(=O)=O,21.4%,-16.0%
CNc1ccc(-c2nc3ccccc3s2)cc1,10µM*,7.08µM*
CC[C@@H]1C(c2ccccc2)=NN(c2ccc(Br)cc2)[C@H]1C(=O)N1CCOC1=O,-20.4%,-8.9%
C[C@@H]1C=CCC(=O)N2[C@H](CC(=O)N[C@@H]1c1ccccc1)C[C@@H](C)[C@@H]2c1ccccc1,-22.1%[8.59 µM],-24.0%[8.59 µM]
COC(=O)CC1c2ccccc2C=C(C=Cc2ccc3c(c2)OCO3)N1C(=O)OC (centres undefined),.,-18.2%[8.59 µM]
NC1CCCCC1N (centres undefined),7.2%,5.6%
Cc1cc(=O)oc2cc(NC(=O)C(CCCCN)NC(=O)C(CC3CCCCC3)NC(=O)OCC3c4ccccc4-c4ccccc43)ccc12 (centres undefined),5.3%,22.0%
COC1C=CC23c4cc5c(cc4CN(CC2O)C3C1)OCO5 (centres undefined),7.08µM*,2.24µM*
O=C1[C@@H]2CSCCS(=O)(=O)N2C(=O)N1c1ccccc1,-2.6%,27.0%
CCCCCCCCCCCC1=C(O)C(=O)C=C(O)C1=O,28.2µM*!,6.5%
Nc1nc(=S)c2[nH]cnc2[nH]1,2.82µM*,3.16µM*
Cc1[nH]ccc2c1[nH]c1cc(=O)ccc12,?,12.6µM*
Nc1nc(Cl)c2ncn(C3OC(CO)C(O)C3O)c2n1 (centres undefined),5.4%,19.3%
O=C(NCCCN1CCCCCC1)C(c1ccccc1)C1CCCCC1 (centres undefined),?,10µM*
COc1ccc2cc1Oc1ccc(cc1)C[C@H]1c3c(cc4c(c3Oc3cc5c(cc3OC)CCN(C)[C@@H]5C2)OCO4)CCN1C,?,1.78µM*
O=C(O)C1=CCCN(CCOC(c2ccc(C(F)(F)F)cc2)c2ccc(C(F)(F)F)cc2)C1,-4.6%,4.3%
C[C@]12CCC3c4ccc(O)cc4CCC3C1CCC2OC(=O)CCC1CCCC1 (some centres undefined),-9.7%,9.4%
C=CCC1(O)CCOc2ccccc21 (centres undefined),-2.9%,0.7%
COc1ccc(N2C[C@H](C)[C@@H](CC(=O)Nc3ccccc3)C2=O)cc1,5.4%,21.3%
CC[C@H](C)[C@H](NC(=O)[C@H](CCCN=C(N)N)NC(=O)[C@H](CCCN=C(N)N)NC(=O)[C@H](CC(C)C)NC(=O)[C@H](Cc1ccccc1)NC(=O)CNC(=O)CNC(=O)[C@@H](N)Cc1ccc(O)cc1)C(=O)N[C@@H](CCCN=C(N)N)C(=O)N1CCC[C@H]1C(=O)N[C@@H](CCCCN)C(=O)N[C@@H](CC(C)C)C(=O)N[C@@H](CCCCN)C(=O)O,0.6%,12.4%
NCCc1ccccn1,-2.6%,15.8%
NCCc1cnc[nH]1,0.1%,1.3%
Cc1cc(CNC(=O)c2cnn(-c3ncc4c(n3)-c3ccccc3CC4)c2C2CC2)on1,26.6%,13.0%
COc1ccccc1N1CCNCC1,1.3%,-7.7%
Cc1c(C(=O)NC(C)(C)CO)sc2ncnc(NCCN(C)C)c12,-18.3%,-7.0%
CN(C)CCCn1cc(C2=C(c3c[nH]c4ccccc34)C(=O)NC2=O)c2ccccc21,?,7.08µM*
COc1ccc2c(c1)C(=O)[C@@H](OC(=O)NCCc1ccc(OC)c(OC)c1)[C@H](c1ccc(OC)c(Br)c1)O2,-14.2%,1.7%
C/C=C1/C[C@@H](C)[C@](O)(CO)C(=O)OCC2=CCN3CC[C@@H](OC1=O)C23 (some centres undefined),1.7%,?
C=CCOC[C@@H]1CN2[C@H](c3ccc(Br)cc3)[C@@H](C)CC[C@H]2C(=O)O1,-8.1%,-25.7%
